# According to PubChem BioAssay AID1851 (National Center for Advancing Translational Sciences (NCATS), 2009):
# The whole screen tested about 16,000 compounds, of which about 5,800 (36%) were called active. Another 23% or so got no clear call; they are omitted. Calls come from the whole dose curve; as a rule, active = well fitted curve in the direction sought with a large enough effect; inconclusive = small, poorly fitted or top-dose-only effect, or effect the other way; inactive = no such curve, though single readings can be large or run the other way. This is one part of the list. Where a structure was tested more than once in an assay, its records may differ in their call.
# Target: Cytochrome P450 2C19 (Homo sapiens) (UniProt P33261)
# Test: Cytochrome panel assay with activity outcomes
# Conditions: recombinant CYP, pro-luciferin dealkylation, luminescence, p450-cyp2c19; series mostly up to 57.1 µM; activity, negative = inhibition: at the top concentration
# % is set by controls: 0 for no effect and ±100 for the full control effect.
# Chain of Cytochrome P450 2C19 (Homo sapiens) (P33261 whole entry, looked up): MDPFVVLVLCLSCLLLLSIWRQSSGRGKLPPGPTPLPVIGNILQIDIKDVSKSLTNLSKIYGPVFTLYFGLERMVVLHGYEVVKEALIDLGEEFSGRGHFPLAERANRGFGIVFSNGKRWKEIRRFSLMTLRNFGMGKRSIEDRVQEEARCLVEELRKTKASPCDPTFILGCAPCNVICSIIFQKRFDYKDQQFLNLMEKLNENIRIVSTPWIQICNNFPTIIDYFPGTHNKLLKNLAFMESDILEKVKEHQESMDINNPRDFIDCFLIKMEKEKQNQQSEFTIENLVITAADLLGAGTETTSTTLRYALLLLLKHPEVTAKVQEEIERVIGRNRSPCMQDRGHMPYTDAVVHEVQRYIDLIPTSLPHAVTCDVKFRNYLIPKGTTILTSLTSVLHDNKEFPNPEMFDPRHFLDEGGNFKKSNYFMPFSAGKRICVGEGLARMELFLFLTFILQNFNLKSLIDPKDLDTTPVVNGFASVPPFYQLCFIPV
Structure (SMILES),AC50,"activity, negative = inhibition"
Cc1c(NC(=O)CN2CCN(c3ccccc3)CC2)c(=O)n(-c2ccccc2)n1C,,-5.89% (inactive)
CN=C1S/C(=C\c2ccc(Sc3ccc(Cl)cc3)o2)C(=O)N1C,,-21.7% (inactive)
COc1ccc(N2CCN(C(=O)CSc3nnc4c5cc(C)ccc5n(C)c4n3)CC2)cc1,1 µM (active),
Cc1nc(SCC(=O)NCCc2ccccc2)c2oc3ccccc3c2n1,0.178 µM (active),
COC(=O)C1=C(C)OC(N)=C(C#N)C1c1cc(OC)ccc1OC (stereo unspecified),7.94 µM (active),
COc1cc2c(cc1OC)C(C(=O)N1CCN(c3ccccn3)CC1)C(c1cccs1)N(C)C2=O (stereo unspecified),,-24.5% (inactive)
Cc1ccc(C(=N)c2ccccc2Cc2cccc3ccccc23)c2ccccc12,1.26 µM (active),
O=C(CSc1nnc(COc2ccccc2)n1-c1ccccc1)c1ccccc1,3.98 µM (active),
OCCN=c1cc(-c2ccccc2)oc2ccc(Cl)cc12,1.58 µM (active),
COc1ccccc1CN1CCCC2(CCN(C(=O)c3cnccn3)CC2)C1,,-12.4% (inactive)
CN=C1N[C@H](c2ccccc2)N(c2ccccc2)S1,,8.52% (inactive)
NCC(=O)Nc1ccccc1,,-29.3% [at 11.4 µM] (inactive)
CN(C)c1ncnc2c1ncn2CCn1cnc2c(N(C)C)ncnc21,,27.8% [at 11.4 µM] (inactive)
N=C(N)SCCc1ccncc1,,9% [at 11.4 µM] (inactive)
COC(=O)N1CCC2(CCCN(C(=O)Nc3ccc(OC)cc3)C2)CC1,,-38.2% (inactive)
CCN1C(=O)[C@H]2[C@H]3[C@H](O)[C@H](O)C/C(=N/O[C@@H](C)c4cc(-c5c(C)cc(C)cc5C)no4)[C@@H]3CC[C@@H]2C1=O,,-26.1% [at 11.4 µM] (inactive)
O=C1CC(SC(=Nc2ccccc2)Nc2ccccc2)C(=O)N1c1cccc(Cl)c1 (stereo unspecified),2.24 µM (active),
C[C@@]12C(=O)OC(=O)[C@]1(C)[C@H]1CC[C@@H]2O1,inactive,
CCCn1nnc(NC(=O)Cc2ccccc2)n1,10 µM (active),
COC(=O)c1ccc(N2CCN(c3ccccc3)CC2)c(NC(=O)C2CC2)c1,,-20.9% (inactive)
COc1ccc(Nc2nc(N)nc(CSc3n[nH]c(-c4ccccc4)n3)n2)cc1,10 µM (active),
CCSc1nc2ccccc2n1C(=O)/C=C\c1ccc(OC)c(OC)c1,7.94 µM (active),
O=C(N/N=C/c1cccnc1)c1ccc([N+](=O)[O-])cc1,,-8.35% (inactive)
COc1ccc(OC)c(NC(=O)Cn2cccc2)c1,6.31 µM (active),

Structure (SMILES),AC50,"activity, negative = inhibition"
COc1ccc(-n2nnnc2-c2cn(C)nc2C(F)(F)F)cc1,2.24 µM (active),
O=c1c(CCc2ccccc2)nc2cncnc2n1Cc1ccccc1Cl,5.01 µM (active),
COc1cccc(-c2nccc(NCc3ccccc3OC)n2)c1,5.01 µM (active),
Cc1nc(NCc2ccco2)c2c3c(sc2n1)CCC3,10 µM (active),
CC(O)(CS(=O)(=O)Cc1ccccc1Cl)C(=O)Nc1cccc(C(F)(F)F)c1 (stereo unspecified),2.82 µM (active),
COc1cccc(-c2nc(NCc3ccccc3)c3ccccc3n2)c1,3.98 µM (active),
Cc1csc(NC(=O)CNS(=O)(=O)c2cccs2)n1,14.1 µM (active),
Cc1noc2ncnc(Oc3ccc4ccccc4c3)c12,7.08 µM (active),
COc1cc(/C=C(\C#N)C(=O)c2ccc(O)c(O)c2)cc(I)c1O,,-22.9% (inactive)
COc1ccc(NC(=O)N2CCCC3(CCN(C(=O)c4cccc(F)c4)CC3)C2)cc1,,-15.7% (inactive)
CC(C)c1cccc2nc3c(c([Si](C)(C)C)c12)Cn1c-3cccc1=O,,-80.6% (inactive)
CS(=O)(=O)c1cnc2c(-c3ccc(F)cc3)cnn2c1N,,-15.9% (inactive)
COC(=O)[C@@]1(Cc2ccc(F)cc2)[C@H]2c3cc(C(=O)N(C)C)n(Cc4ccc(C)o4)c3C[C@H]2CN1C(=O)c1ccccc1,15.8 µM (active),
O=C(Nc1cccn(Cc2c(Cl)cccc2Cl)c1=O)c1ccc(Cl)cc1Cl,0.794 µM (active),
CO[C@H]1COC(=O)CCC[C@@H](C)[C@H](OC)COC(=O)[C@@H](C)NC(=O)C/C=C\[C@@H]1C,,31.3% [at 11.4 µM] (inactive)
Cc1nn(C)c(Oc2cccc(Cl)c2)c1C=O,6.31 µM (active),
COc1ccccc1CN1CC[C@@]2(CCCN(C(C)=O)C2)C1,,0.515% (inactive)
CCCS(=O)(=O)N1CCCC(C(=O)N2CCN(C(=O)OCC)CC2)C1 (stereo unspecified),,23% (inactive)
O=S(=O)(O)CCCc1cccc2ccccc12,,21.3% [at 11.4 µM] (inactive)
COc1ccc(-c2nc3cnc(OC)nc3n(C)c2=O)cc1,,-0.6% (inactive)
CC1=Nc2ccccc2/C1=C\c1nc(-c2ccc(C(F)(F)F)cc2)oc1O,14.1 µM (active),
COc1cc2c(cc1OC)[C@H](c1ccccc1)CN(C)CC2,,-2.52% (inactive)
Cc1nc2cnc(Nc3ccccc3)nc2n(CCc2ccccc2)c1=O,,-11.4% (inactive)
CCCCCCCCCCCCCCCC[N+](C)(C)CCN(Cc1ccc(OC)cc1)c1ncccn1,,-43.8% [at 25.6 µM] (inactive)

Structure (SMILES),AC50,"activity, negative = inhibition"
COc1cccc2c1C(=O)c1c(O)c3c(c(O)c1C2=O)C[C@@](O)(C(=O)CO)C[C@H]3O[C@H]1C[C@@H](N)[C@H](O)[C@@H](C)O1.[W],,9.1% [at 11.4 µM] (inactive)
CO[C@H]1COC(=O)CCC[C@@H](C)[C@H](OC)COC(=O)[C@H]2CCCN2C(=O)C/C=C\[C@@H]1C,,-20.1% [at 11.4 µM] (inactive)
N#Cc1c(-c2ccccc2)no[n+]1[O-],,-4.21% (inactive)
CCCC/C=C/C(NC(=O)c1ccccc1)c1ccccc1 (stereo unspecified),7.94 µM (active),
CCCCC1CCC(c2nc(-c3ccccn3)no2)CC1 (stereo unspecified),22.4 µM (active),
NNC(=O)c1ccncc1,,-26.4% [at 25.6 µM] (inactive)
C[C@@H](CCC(=O)O)C(=O)O,,30.5% [at 11.4 µM] (inactive)
O=C(Nc1ccccc1)N1CCCC2(CCNCC2)C1,,8.07% (inactive)
Cc1ccc(-c2nnc(-c3ccc(NC(=O)c4cccs4)cc3)o2)cc1,6.31 µM (active),
Cc1cc([N+](=O)[O-])nn1CC(=O)NNC(=S)Nc1ccc(F)cc1,,-23.1% (inactive)
O=C(Oc1ccccc1)N1CCC[C@@]2(CCN(c3ccccn3)C2)C1,5.01 µM (active),
N#CCCn1c(=O)c(-c2ccc(F)cc2)nc2cnc(Oc3cccc(Cl)c3)nc21,,24.7% (inactive)
O=S(Cc1ccccc1)CC(O)(c1ccccc1)c1ccccc1 (stereo unspecified),5.01 µM (active),
COc1ccccc1OCCn1cc(C(=O)c2ccco2)c2ccccc21,1 µM (active),
C/C(C[n+]1ccccc1)=N\N=C(N)N,,40.3% [at 11.4 µM] (inactive)
CCn1c(O)c(/C=C2\C=Nc3ccccc32)sc1=Nc1ccc(C)cc1,2 µM (active),
CC(=O)Nc1ccc(S(=O)(=O)NCC2CCC(C(=O)NCCC(C)C)CC2)cc1 (stereo unspecified),31.6 µM (active),
COc1ccc(-c2cc(C(F)(F)F)nc(N3CCCCC3)n2)cc1OC,3.16 µM (active),
CN(C)C(=O)Oc1cccc([N+](C)(C)C)c1,,42.9% (inactive)
CCCC(=O)Nc1nc(-c2ccc3c(c2)CCN3S(C)(=O)=O)cs1,,-24.4% (inactive)
CCN(CCCc1ccccc1)CCCc1ccccc1,,-5.51% [at 25.6 µM] (inactive)
CC(=O)NCCNc1ncnc2ccc(-c3ccccc3C)cc12,20 µM (active),
COC(=O)c1sccc1NC(=O)CSc1ccccc1NS(=O)(=O)c1ccc(Cl)cc1,0.794 µM (active),
Cc1ccc2[nH]c3c(N4CCc5ccccc5C4)ncnc3c2c1,1.58 µM (active),

Structure (SMILES),AC50,"activity, negative = inhibition"
CC(=O)N1CCC2(CCCN(Cc3nccs3)C2)CC1,5.01 µM (active),
O=C(Nc1cccc2ncccc12)c1ccc(-c2ccc(Br)cc2)o1,4.47 µM (active),
NC(=Nc1ccccc1)NC(=O)c1nc(Cl)c(N)nc1N,,-2.55% (inactive)
Cc1ccc2c(c1)N(CCC(=O)NCc1cccnc1)C(=O)CO2,8.91 µM (active),
CC(=O)NCCNc1nc(-c2ccc(N(C)C)cc2)nc2ccccc12,,-28.3% (inactive)
O=C(O)CC/C=C\CC[C@H]1[C@@H](N2CCCCC2)[C@@H](O)C[C@@H]1OCc1ccc(-c2ccccc2)cc1,,12.9% (inactive)
CCC(CC)C(=O)Nc1cccc(/C(C)=N/NC(=O)c2c(Br)cnn2C)c1,,12.7% (inactive)
Cc1ccc(-n2nc(C)c3c2OC(N)=C(C#N)C3c2ccco2)cc1 (stereo unspecified),8.91 µM (active),
COC(=O)[C@H](C)NC(=O)C/C=C\[C@@H](C)[C@H]1C=C[C@H](O)[C@@H](CO)O1,,-2.78% [at 11.4 µM] (inactive)
Cc1cccc(Nc2ccccc2C(=O)O)c1C,,2.99% [at 25.6 µM] (inactive)
COC(=O)CNC(=O)CN1C(=O)N(c2ccc(Cl)cc2)C(N(O)C(=O)Nc2ccc(Cl)cc2)C1(C)C (stereo unspecified),14.1 µM (active),
CN(C)c1ccc(C(c2ccc(N(C)C)cc2)c2ccc([N+](=O)[O-])cc2)cc1,,-36.9% [at 11.4 µM] (inactive)
O=C(O)CCNc1ccccc1C(=O)O,,16.3% [at 11.4 µM] (inactive)
CCOC(=O)c1ccc2nc(C)c(CCC(C)=O)c(Cl)c2c1,5.62 µM (active),
CSc1nncc(-c2ccc(F)c(F)c2)n1,11.2 µM (active),
O=C1CCCC=C1[C@@H](O)C1CCCCC1,,19.2% [at 11.4 µM] (inactive)
CN(C)C(=O)c1ccc(-c2cc(NCc3ccccc3)ncn2)cc1,,-30.8% (inactive)
Cc1ccc(-n2nnnc2SCC(=O)NNC(=O)c2ccco2)c(C)c1,,-28.9% (inactive)
CS(=O)(=O)Nc1cccc(-c2ccc3ncnc(N4CCNCC4)c3c2)c1,,-37.5% (inactive)
CC(C)NC(=O)/C(=N\O)c1ccccc1,,5.05% (inactive)
Oc1ccc(-c2[nH]ncc2-c2ccc(Cl)cc2)c(O)c1,0.251 µM (active),
Cc1ccc(/C=C2\Sc3ccccc3C2=O)s1,1.26 µM (active),
CC(C)CC(C(=O)NCC1CCCO1)N(C(=O)Cn1nnc(-c2ccc(F)cc2)n1)c1cccc(C(F)(F)F)c1 (stereo unspecified),3.55 µM (active),
O=C(NNC(=O)c1ccccc1O)c1ccc(Cl)cc1,,-20.8% (inactive)
